Assay [1] in a line: compounds altering viability of human ES cells (AID 493140; call rule not given here;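 further: cells exposed to compounds for four days before counting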). To be noted: human embryonic stem cell survival screen; stronger effect = higher value.
Assay [2] is described as follows: compounds altering circadian rhythm period length – cell-based, LOPAC library, luminescence reporter (AID 2774; call rule not given here;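 further: values are relative to mean of DMSO wells on each plate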). To be noted: circadian reporter cells, at 7 µM, actives lie on both sides.
In assay [3] the test system is Hepatitis C virus NS3 helicase. Kind of assay: blockers of NS3h binding to ssDNA – biochemical, fluorescence polarization, LOPAC1280 library, primary screen (AID 687035; in the data active means inhibition above about 37%). The note with it: Purified HCV NS3 helicase, Cy5-dT15 ssDNA binding fluorescence polarization; stronger effect = higher value; concentration not given here. On the technique in general: Fluorescence polarisation rises when a labelled molecule tumbles more slowly, as on binding a larger partner.

Assay [4] can be described thus: compounds altering Cy5-DNA-NS3h complex signal – biochemical, LOPAC1280, artefact control for HCV NS3 helicase inhibitor project (AID 687037; call rule not given here). The note with it: Cy5-DNA-NS3h complex fluorescence interference counterscreen. For orientation: Counterscreens check selectivity or assay interference.
For assay [5], the system named is Aerobactin synthetase IucA (Klebsiella pneumoniae, hypervirulent). The experiment in a line: biochemical IucA inhibition screen of LOPAC library by absorbance (AID 1346212; call rule not given here;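 further: 100% = no compound wells and 0% = no enzyme wells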). To be noted: IucA enzyme assay, absorbance (OD) readout; stronger effect = lower value;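 tested at 8 µM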.
The nature of assay [6]: blockers of cellular phospholipid synthesis – cell-based, LOPAC library, screen 4, primary screen (AID 1347384; call rule not given here). The note with it: animal cells, phospholipid biosynthesis inhibition screen; at 10 µM.
Assay [7] in a line: modulation of C. elegans fzo-1 (AID 1259413; call rule not given here;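 further: fzo-1 mutant C. elegans worms in liquid wells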). To be noted: C. elegans fzo-1 modulator screen, mean read-out; stronger effect = higher value.
For assay [8], the system named is F380Y. The experiment in a line: BK channel mutant inhibitors and activators – cell-based, U2OS BacMam, thallium flux, beta subunits, selectivity assay, profiling panel (AID 1259406).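 Further: initial slope of Thallos dye fluorescence rise after thallium is added; log ratio against the mean of 0.3% DMSO vehicle wells on the same plate.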 To be noted: U2OS BacMam BK variants, at 30 µM.
Assay [9] relates to F380Y/beta1. The assay is described as above. To be noted: U2OS BacMam BK variants, at 30 µM.
The test system of assay [10] is F380Y/beta2Delta. The description is as above. The note with it: U2OS BacMam BK variants, at 30 µM.
The subject of assay [11] is R275C. Described as above. The note with it: U2OS BacMam BK variants, at 30 µM.
Assay [12] relates to R275C/beta1. The assay is described as above. To be noted: U2OS BacMam BK variants, at 30 µM.
Assay [13] concerns R275C/beta2Delta. The description is as above. The note with it: U2OS BacMam BK variants, at 30 µM.
Assay [14] relates to R275C/Slo1WT/beta2. Described as above. To be noted: U2OS BacMam BK variants, at 30 µM.
Assay [15] in a line: blockers of polyQ-driven CASP3 activation – cell-based (AID 1583). To be noted: polyglutamine-induced caspase-3 activation, cell assay; stronger effect = higher value;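 tested at 10 µM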.
Assay [16] can be described thus: restoration of touch response, mutant HTT neurons – whole organism, C. elegans mechanosensory neurons, N-terminal huntingtin (AID 1599). The note with it: C. elegans polyQ-huntingtin mechanosensory neurons, stronger effect = higher value.
Assay [17] in a line: glutamate transport activators, MN-1 cells, MN-1 cell line (AID 1612).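 Further: tested at 1 µM final; 0% = mean of DMSO vehicle wells on each plate; positive means more glutamate uptake than control and negative means less.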 To be noted: MN-1 motor neuron cells, stronger effect = higher value.
Assay [18] in a line: GFP-Q80 aggregate reduction, neuronal-like cells, cell-based, NGF-treated PC12, GFPQ80 (AID 1614).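 Further: lower means fewer inclusions and 0 means no inclusions at all.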 The note with it: PC12 NGF-treated GFP-polyQ80 inclusion reduction.
Assay [19] in a line: 75Q-TubH aggregate inhibition, S. cerevisiae, yeast (AID 1616). To be noted: S. cerevisiae 75Q-TubH polyglutamine aggregation suppression; stronger effect = higher value.

We go through twelve compounds from PubChem BioAssay.

For some of these results: Measured potencies and affinities stand elsewhere. Active and inactive are the calls of the source.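 How the source made its calls, unless noted: active means thallium flux through the channel raised or lowered by more than 3 SD from vehicle-only wells, actives on both sides; inactive means the rest.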

For `CC1(C)C(C=C(Cl)Cl)C1C(=O)OC(C#N)c1cccc(Oc2ccccc2)c1` (configuration not stated), the survival in assay [1] was 64.8 (inactive).
Broadly, the inhibition is the change of the read-out against control, counted positive when it falls. The term remaining activity denotes the signal under treatment as a percentage of the control signal. As to `c1ccc2c(c1)OCC(C1=NCCN1)O2` (configuration not stated), the period change in assay [2] is 0.1 h (inactive). Further, the survival in assay [1] is 1.58 (inactive). Further, the inhibition in assay [3] was -7% (inactive). Further, the fluorescence ratio (interference) in assay [4] was 0.9 (inactive). The remaining activity in assay [5] was 109% (inactive). Besides, the result in assay [6] was inactive.
Regarding `C[N+]1(CCC(C(N)=O)(c2ccccc2)c2ccccc2)CCCCC1`, in assay [7], the mean signal was 231 (inactive). For the same compound, the log fold change Tl+ flux in [8] is 0.00354 (inactive); in assay [9] it was -0.0163 (inactive); in [10], 0.00809 (inactive); in [11], -0.0159 (inactive); in [12], -0.0271 (inactive); in [13] it was -0.0181 (inactive). In assay [14], the log fold change Tl+ flux was 0.0123 (inactive).
As to `COc1cc(N)c(Cl)cc1C(=O)NC1CN2CCC1CC2` (configuration not stated), the mean signal in assay [7] was 253 (inactive).
Consider `CCCC(C)C1(CC)C(=O)N=C(S)NC1=O` (configuration not stated), for which the inhibition in assay [15] came out at 15.2%. Also, the rescue above control in assay [16] was -8.64. For the same compound, in [17], the glutamate uptake change stood at 15.5%. Further, the inclusion score in [18] worked out at 2. Moreover, in [19], the aggregation suppression score turned out to be 0.929.
Turning to `CNCC(O)c1ccc(O)cc1` (configuration not stated), the period change in assay [2] is -0.045 h (inactive). Besides, the survival in assay [1] is 2.92 (inactive). Further, in assay [3], the inhibition was -2% (inactive). The fluorescence ratio (interference) in assay [4] was 1 (inactive). For the same compound, the mean signal in assay [7] was 258 (inactive). Further, the outcome in assay [6] was inactive. The log fold change Tl+ flux was -0.0218 (inactive) in [8]; -4.2e-05 (inactive) in assay [9]; 0.0172 (inactive) in [10]; -0.0246 (inactive) in [11]; 0.022 (inactive) in assay [12]; 0.0197 (inactive) in [13]. Moreover, the log fold change Tl+ flux in assay [14] is 0.0309 (inactive).
Regarding `C=C1C[C@@H]2[C@H](CC[C@]3(C)C(=O)CC[C@@H]23)[C@@]2(C)C=CC(=O)C=C12`, the log fold change Tl+ flux in [8] was -0.00852 (inactive); in assay [9], 0.059 (inactive); in [10], 0.0277 (inactive); in assay [11] it was -0.00349 (inactive); in [12], 0.0308 (inactive); in assay [13], 0.00258 (inactive). Moreover, in assay [14], the log fold change Tl+ flux is 0.0155 (inactive).
In the case of `CN1C(=O)COc2c(C(=O)NC3CN4CCC3CC4)cc(Cl)cc21` (configuration not stated), the mean signal in assay [7] was 219 (inactive). Besides, the log fold change Tl+ flux in [8] was 0.054 (inactive); in assay [9], 0.0287 (inactive); in assay [10], 0.0242 (inactive); in [11] it was -0.0315 (inactive); in assay [12], 0.0279 (inactive); in assay [13], -0.00752 (inactive). The log fold change Tl+ flux in assay [14] was -0.0098 (inactive).
On to `CN[C@@H](C)[C@H](O)c1ccccc1`, for which the period change in assay [2] is -0.07 h (inactive).
`Oc1cc(Cl)ccc1Oc1ccc(Cl)cc1Cl`: the mean signal in assay [7] was 192 (inactive). Further, the log fold change Tl+ flux in assay [8] is -0.452 (active); in assay [9], -0.302 (active); in [10], -0.343 (active); in [11], -0.105 (active); in assay [12], -0.254 (active); in assay [13], -0.148 (active). In addition, in assay [14], the log fold change Tl+ flux was -0.125 (active).
As for `NC1=NC(=O)C(c2ccccc2)O1` (configuration not stated), the mean signal in assay [7] is 245 (inactive). Moreover, the log fold change Tl+ flux in assay [8] is -0.012 (inactive); in assay [9] it was -0.0441 (inactive); in assay [10], -0.0196 (inactive); in assay [11], 0.00173 (inactive); in [12], 0.00542 (inactive); in assay [13], -0.00885 (inactive). The log fold change Tl+ flux in [14] was 0.0857 (active).
As to `CN1[C@@H]2CC[C@H]1CC(OC(=O)c1cc(Cl)cc(Cl)c1)C2` (some centres not stated), the remaining activity in assay [5] was 96.1% (inactive).
